Screening results deposited in PubChem BioAssay by National Center for Advancing Translational Sciences (NCATS).
Hits are enriched below; roughly 3.3% of the tested compounds scored in any of these assays.
Sm TGR block: S. mansoni TGR enzyme inhibition; Q962Y6; purified TGR, DTNB reduction, TNB absorbance 405 nm; Potency, µM (titrated, usually from 114 µM), most hits filed as inhibitors; actives 3% (n = 360,000); note: nearly all actives have a fitted effect of over 60% in size
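First, TGR (20 nM dispensed) and NADPH were mixed with compound. Second, a 15 min room-temperature incubation followed. Third, further NADPH and then DTNB were added to start the reaction. Finally, TNB absorbance was monitored kinetically.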
TbPYK inhibitor: T. brucei pyruvate kinase inhibition; TbPYK enzyme, Kinase-Glo Plus ATP luminescence, 45 min; actives 0.12% (n = 410,000); Potency, µM (highest dose often 76.8 µM), usual class: inhibitors; AID 624173; note: nearly all actives have a fitted effect of over 50% in size
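Luminescence from Kinase-Glo Plus, added after a 45-minute room-temperature reaction, served as the end-point read-out. The enzyme and substrate were preincubated with compound before ADP (130 uM final) initiated turnover. Concentration-effect curves came from normalized qHTS data.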
AmpC detergent: blocks E. coli AmpC beta-lactamase in detergent assay; actives 0.041% (n = 370,000); AmpC hydrolysis of nitrocefin, absorbance 480 nm, 0.01% Triton; Potency, µM (highest dose often 114 µM), most hits filed as inhibitors; P00811; note: nearly all actives have a fitted effect of over 25% in size
Target sequence (P00811 whole entry, looked up): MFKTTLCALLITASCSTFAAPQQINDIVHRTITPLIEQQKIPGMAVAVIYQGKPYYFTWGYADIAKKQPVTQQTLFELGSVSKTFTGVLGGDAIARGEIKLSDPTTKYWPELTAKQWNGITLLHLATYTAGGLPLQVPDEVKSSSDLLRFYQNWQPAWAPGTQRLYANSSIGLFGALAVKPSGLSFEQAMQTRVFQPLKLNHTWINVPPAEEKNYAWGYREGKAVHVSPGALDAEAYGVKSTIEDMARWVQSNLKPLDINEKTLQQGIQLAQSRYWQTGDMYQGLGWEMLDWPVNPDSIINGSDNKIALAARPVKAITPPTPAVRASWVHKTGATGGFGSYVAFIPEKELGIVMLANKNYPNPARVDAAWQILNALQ
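20 mM phosphate pH 7.0 + 0.01% (detergent screen) or 0.0001% Triton X-100; 5.3 nM AmpC reagent; cpd preinc 15 min RT; nitrocefin (800 uM stock) to start; A480 q20 s × 4 min; Activity was normalised to no-enzyme and no-compound control wells.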
SARS PLP yeast: inhibitors of SARS-CoV papain-like protease in yeast; S. cerevisiae expressing SARS-CoV PLpro, growth rescue; actives 0.19% (n = 330,000); Potency, µM (top dose mostly 32.9 µM), usual class: activators; AID 485353; calls by dose curve; note: nearly all actives have a fitted effect of over 55% in size
RE007 growth inh: less growth of the S. pombe RE007 Vpr strain; AID 651644; Potency, µM (highest dose often 92.2 µM), hits mostly inhibitors; actives 0.21% (n = 360,000); S. pombe RE007 Vpr strain, BacTiter-Glo ATP luminescence, 24 h; active = well fitted falling curve with a large enough effect; inconclusive = small, poorly fitted or top-dose-only effect; inactive = no such curve, though single readings can be large or run the other way; note: nearly all actives have a fitted effect of over 50% in size
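Fission yeast RE007 carrying one integrated HIV-1 vpr copy, seeded at OD 0.01 in PMG+AL medium with 23 nL pinned compound. Grown 24 h at 30 degrees; viability read by BacTiter-Glo luminescence after 5 min.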
AmpC inh no detg: blocks E. coli AmpC beta-lactamase in detergent-free assay. AmpC nitrocefin hydrolysis, absorbance 480 nm, 0.0001% Triton. Potency, µM (highest dose often 57.1 µM), actives largely listed as inhibitors. actives 0.52% (n = 330,000); note: nearly all actives have a fitted effect of over 20% in size
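AmpC (5.3 nM in the dispensed reagent) in 20 mM phosphate pH 7.0 with 0.01% (detergent screen) or 0.0001% Triton X-100 was preincubated with compounds for 15 min at room temperature. Nitrocefin was then added from an 800 uM solution, and hydrolysis was followed at 480 nm.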
Numbers stand for hits; n = inactive; u = inconclusive; x = no result given; [ ] = remark or other dose. Unless noted, calls come from the whole dose curve; as a rule, active = well fitted curve in the direction sought with a large enough effect; inconclusive = small, poorly fitted or top-dose-only effect, or another doubt; inactive = no such curve, though single readings can be large; an effect the other way counts as inactive or inconclusive.

SMILES	Sm TGR block	TbPYK inhibitor	AmpC detergent	SARS PLP yeast	RE007 growth inh	AmpC inh no detg
COc1ccc(C(=O)NC(=S)Nc2ccc(S(N)(=O)=O)cc2)cc1	u	n	n	n	n	n
O=C(COC(=O)/C=C/c1ccc(Br)o1)Nc1ccccc1F	79.4µM	x	n	n	x	n
Cc1c(C(=O)NCc2cccc(Cl)c2)sc2nc3n(c(=O)c12)CCCC3	14µM	n	n	x	x	x
N[C@@H](Cc1c[nH]c2ccccc12)C(=O)O	14.1µM	x	n	n	x	n
O=C(/C=C/c1ccco1)NC(=S)Nc1ccc(C(=O)O)cc1	7.08µM	n	n	n	n	n
Fc1ccc(-c2nnc(CN3CCN(c4ccccn4)CC3)o2)cc1	n	n	n	x	x	x
Cc1ccc(S(=O)(=O)n2nc(C)c(S(=O)(=O)N3CCC(C)CC3)c2C)cc1	u	n	n	x	x	x
Cc1cc(NS(=O)(=O)c2ccc(NC(=O)COc3ccc(Cl)cc3)cc2)nc(C)n1	n	n	n	x	x	x
COC(=O)C1=C(C)N(c2ccc(F)c(Cl)c2)C(=O)C1	25µM	n	n	n	n	n
COc1ccc(-c2cc(OC(=O)c3ccccc3Cl)c3c(C)oc(C)c3c(=O)c2)cc1OC	u	n	n	x	x	x
Cc1ccc(C(=O)/C=C/c2ccco2)c(O)c1	44.7µM	n	n	u	n	n
Cc1ccc(-c2cc[n+](Cc3ccccc3)cc2)cc1	n	n	n	n	n	n
NC(=O)c1ccc(NC(=O)COC(=O)CCC(=O)c2ccc(Cl)cc2)cc1	50µM	n	n	n	n	n
CCOc1ccccc1Oc1c(C)oc2cc(OC(=O)c3ccco3)ccc2c1=O	35µM	n	n	n	n	n
O=C1OC(c2ccc(Br)cc2)=N/C1=C\c1ccco1	n	n	n	n	n	n
CC(NC(=O)/C(C#N)=C/c1ccc([N+](=O)[O-])o1)c1ccccc1 (stereo not given)	1.3µM	n	n	n	5µM	n
O=C(c1c[nH]c(=O)n(-c2ccccc2)c1=O)N1CCc2ccccc21	n	n	n	n	n	n
CCOCCCNC(=O)/C(C#N)=C/c1ccc([N+](=O)[O-])o1	8.9µM	n	n	n	45µM	n[11.4 µM]
NC(=O)N/N=C/c1sc(=O)n(-c2ccccc2)c1Cl	31.6µM	n	n	n	n	n
Cc1ccc(OCCn2cc(C(=O)C3CCCCC3)c3ccccc32)cc1	n	n	n	x	x	x
COc1ccc2c3c1O[C@H]1[C@@H](O)C=C[C@H]4C(C2)NCCC341 (stereo not given in full)	x	n	x	x	x	x
CCCCNC(=S)Nc1ccc2cn[nH]c2c1	n	n	n	n	n	n
CCn1ccnc1[C@@H]1C[C@H]2CN(Cc3cccc(Cl)c3)C(=O)[C@]23CCCN13	n	n	n	n	n	n
COC(=O)CCc1c(COC(C)=O)[nH]c(C(=O)OCc2ccccc2)c1C	3.5µM	n	n	n	n	n
O=C(NC(=S)NNC(=O)c1ccco1)c1ccc(Br)cc1	39.8µM	n	n	n	u	n
Cc1cccc(NC(c2ccccc2C)c2ccc3ccc(C)nc3c2O)n1 (stereo not given)	3.55µM	n	n	x	x	x
COCCn1c(-c2ccco2)nc2nc3ccccc3nc21	n	n	u	n	n	n
COC(=O)Nc1ccc(-c2nc(N3CCOCC3)c3cnn(C4CCN(C(=O)OC)CC4)c3n2)cc1	x	n	x	x	x	x
CCOc1c(Br)cc(/C=C2\N=C(C)OC2=O)cc1Br	u	n	n	n	n	n
O=[N+]([O-])c1cc(F)c2cccnc2c1O	3.16µM	n	n	n	u	n
